Reference: PubChem BioAssay AID463173 (ICCB-Longwood Screening Facility, Harvard Medical School, 2010)
Screen size: about 52,000 compounds; about 4,300 (8.3%) were called active. Cut-off read from the data, not from the text of the source: active = survival mostly below about 52% (no sharp cut-off); inactive = mostly above about 56%. For the sample, actives were picked, then their nearest neighbours and some compounds at random.

Tested on: DeltatarO mutant
Assay: growth inhibition of S. aureus wild type versus tarO mutant, primary screen, teichoic acid synthesis inhibitors, RN4220, OD600 (AID 463173)
Conditions: OD600, 18 h, active compounds read low, screened at 18.75 µg/mL (by protocol)

SMILES | survival
CCCCn1c(C2CC(=O)N(c3ccc(OCC)cc3)C2)nc2ccccc21 (stereo unspecified) | 63% (inactive)
Cc1cc(C)cc(OCC(=O)NCC2(N3CCOCC3)CCCCC2)c1 | 91% (inactive)
Cc1ccc(S(=O)(=O)NNC(=S)NCC2CCCO2)cc1 (stereo unspecified) | 69% (inactive)
CCOC(=O)C1CCCN(CC(=O)N2CCCc3c2c(=O)oc2ccc(OCc4ccccc4)cc32)C1 (stereo unspecified) | 121% (inactive)
CCOC(=O)c1ccc(NS(=O)(=O)c2ccc3c(c2)CCN3C(=O)CC)cc1 | 79% (inactive)
Cc1cccc(C(=O)Nc2nc(-c3nnn(-c4cc(C)ccc4C)c3C)ns2)c1 | 94% (inactive)
COc1ccc(N2CCN(C(=O)CN3C(=O)COc4ccc(S(=O)(=O)N5CCC(C)CC5)cc43)CC2)cc1 | 81% (inactive)
Cc1ccc(CNC(=O)CN2CCCN(Cc3ccc(F)cc3)S2(=O)=O)cc1 | 67% (inactive)
CCOc1ccc(-n2nc(CO)c(C(=O)NCc3cccc(OC)c3)n2)cc1 | 41% (active)
CCOC(=O)c1cc(OC(=O)c2cc(OC)c(OC)c(OC)c2)n(-c2ccccc2)n1 | 54% (active)
CCOc1ccc(OCC)c(NC(=O)c2nnn(Cc3cc(Br)ccc3OC)c2N)c1 | 61% (inactive)
CC1=C(C(=O)Nc2ccc(C)cc2C)C(c2ccc(O)cc2)n2nc(SCC(=O)c3ccc(C)cc3)nc2N1 (stereo unspecified) | 125% (inactive)
Cc1ccc(C)c(Cn2c3ccccc3c3cnn(CC(=O)NCC(C)c4ccccc4)c(=O)c32)c1 (stereo unspecified) | 72% (inactive)
COc1ccc(-c2noc(CSc3nc4ccccc4[nH]3)n2)cc1 | 51% (inactive)
S=c1oc(-c2ccccc2)nn1CNc1ccccc1 | 83% (inactive)
Cc1cc2c(cc1S(=O)(=O)N(CCO)Cc1ccccc1)OCC(=O)N2 | 46% (active)
COC(=O)CNC(=O)N1CCN(S(=O)(=O)c2ccc3c(ccn3C)c2)CC1 | 87% (inactive)
CCOC(=O)c1ccccc1NC(=O)c1sc2nc3n(c(=O)c2c1C)CCCC3 | 103% (inactive)
Cc1nc2ccccc2n1CC(O)COc1ccc(C(=O)O)cc1 (stereo unspecified) | 46% (active)
COC(=O)c1ccc(NC(=O)CC2C(=O)N(c3cccc(OC)c3)C(=O)N2Cc2ccco2)cc1 (stereo unspecified) | 70% (inactive)
Cc1cc(C)c2oc(C(=O)Nc3ccc(S(=O)(=O)N4CCC(C)CC4)cc3)cc(=O)c2c1 | 48% (inactive)
Cc1ccc(-c2nc(CCNC(=O)C(=O)Nc3ccc(C)c(Cl)c3)cs2)cc1 | 60% (inactive)

SMILES | survival
CCN1c2ccccc2-c2nc(SCC(=O)Nc3ccc(C)c(Cl)c3)ncc2S1(=O)=O | 25% (active)
CCOc1ccc(Cn2nnc(C(=O)Nc3ccc(Cl)cc3)c2N)cc1 | 88% (inactive)
COc1ccc(-c2cc(C)no2)cc1S(=O)(=O)N1CC(C)Oc2ccccc21 (stereo unspecified) | -5% (active)
O=C(NC1CCCCC1)C(c1ccc(O)c(O)c1)N(C(=O)Cn1nnc2ccccc21)C1CCCCC1 (stereo unspecified) | 99% (inactive)
O=C(CSc1ncc(-c2ccc(F)cc2)n1Cc1ccco1)OC1CCCCC1 | 108% (inactive)
CC(C)CC(=O)n1nc(-c2cccnc2)nc1NCc1ccc(F)cc1 | 89% (inactive)
COc1ccc(-n2ccnc(NCc3ccc(Cl)cc3)c2=O)cc1 | 8% (active)
COC(=O)c1cc2sccc2n1Cc1ccccc1 | 35% (active)
COc1ccc(NC(=O)c2ccco2)cc1NC(=O)c1cccc(C)c1OC | 37% (active)
Cc1cccc(C(=O)NC(c2n[nH]c(=S)n2C)C(C)C)c1 (stereo unspecified) | 111% (inactive)
COc1ccc(S(=O)(=O)Nc2cccc(-c3ccc(N4CCOCC4)nn3)c2)cc1F | 88% (inactive)
O=C(c1cc2c(s1)-c1ccccc1OC2)N1CCN(c2ccc(F)cc2)CC1 | 59% (inactive)
O=C(NCc1ccccc1Cl)c1ccc2c(c1)N(Cc1ccccc1)C(=O)CS2 | 101% (inactive)
COc1cc(/C=C/c2nc(C#N)c(N3CCN(C)CC3)o2)cc(OC)c1OC | 73% (inactive)
CCC(Sc1nnc(-c2ccc(F)cc2)c(-c2ccc(F)cc2)n1)C(=O)NC1CCCC1 (stereo unspecified) | 75% (inactive)
O=C(NCc1ccc2c(c1)CCN2C(=O)c1ccccc1)c1cc2ccccc2[nH]1 | 6% (active)
CCOc1ccc(-n2c(SCC(=O)Nc3cccc(Cl)c3)nc3c(oc4ccccc43)c2=O)cc1 | 58% (inactive)
COc1ccc(CNC(=O)c2ccc3c(c2)N(C)C(=O)C2CCCCN32)cc1OC (stereo unspecified) | 75% (inactive)
COc1ccccc1CNC(=O)CCn1c(=O)c2ccccc2n(CC(=O)Nc2ccc(C)cc2C)c1=O | 86% (inactive)
Cc1ccc(N2CCN(c3nc4ccccc4n4nnnc34)CC2)c(C)c1 | 105% (inactive)
N#Cc1c(NC(=O)c2cc3nc(-c4ccc(Br)cc4)cc(C(F)(F)F)n3n2)sc2c1CCCC2 | 32% (active)
O=C(CNC(=O)c1ccc(Cl)cc1)OCc1cc(=O)n2ccsc2n1 | 72% (inactive)

SMILES | survival
Cc1cccc(NC(=O)CSc2ncc(-c3ccccc3)[nH]2)c1C | 51% (inactive)
O=C(COc1ccc(Cl)cc1)Nc1nnc2n1CCS2 | 124% (inactive)
Cc1ccc(CNC(=O)c2c[nH]n3c(=O)c(Cc4ccc(Cl)cc4)c(C)nc23)cc1 | -12% (active)
CCOc1ccc(CC(=O)NCCc2csc3nc(-c4ccccc4F)nn23)cc1 | 91% (inactive)
CC(=O)Nc1ccc(Nc2ncnc3c2c(-c2ccccc2)cn3-c2ccc(C)c(Cl)c2)cc1 | 68% (inactive)
Cc1cccc(OCc2ccc(-c3nc(C#N)c(NCc4cccnc4)o3)o2)c1 | 79% (inactive)
CCc1ccc(C(c2ccccc2)c2c(C)[nH]c3ccccc23)s1 (stereo unspecified) | 25% (active)
Cc1cccc(OCCCCn2c(C3CC(=O)N(c4ccc(C)cc4C)C3)nc3ccccc32)c1 (stereo unspecified) | 47% (inactive)
Cc1cccc(NC(=O)CCn2nc(C)c3c(C)n(-c4ccccc4)nc3c2=O)c1C | 57% (inactive)
Cc1ccc(-c2nc3cc(C(C)C)ccc3o2)cc1NC(=O)c1cc([N+](=O)[O-])ccc1N1CCOCC1 | 62% (inactive)
Cc1ccc(-c2cn3c(n2)sc2cc(C(=O)NC4CCCCCC4)ccc23)cc1 | 94% (inactive)
CC1(NS(=O)(=O)c2ccccc2)CCS(=O)(=O)C1 (stereo unspecified) | 98% (inactive)
Cn1c(=O)c2c(nc(SCC(=O)Nc3ccc(F)cc3F)n2Cc2ccccc2)n(C)c1=O | 135% (inactive)
COc1cccc(Cn2nnc3c(=O)[nH]c(C4CCN(C(=O)c5ccccc5Cl)CC4)nc32)c1 | 14% (active)
C=CCn1c(SC)nc2c1c(=O)[nH]c(=O)n2C | 94% (inactive)
COc1cc(OC)cc(C(=O)Nc2ccccc2-c2nc3ccccc3s2)c1 | 17% (active)
CCOc1ccc(CNC(=O)c2ccc3nc(C(C)C)oc3c2)cc1 | 76% (inactive)
COc1ccc(NC(=O)CSc2n[nH]c(-c3ccccc3)n2)cc1Cl | 88% (inactive)
COC(=O)c1ccc(NC(=O)CCS(=O)(=O)c2ccc(Br)cc2)cc1 | 77% (inactive)
CCc1nnc(SC(CC)C(=O)Nc2cc(C)ccc2C)c2cc3occc3n12 (stereo unspecified) | 79% (inactive)
O=S1(=O)N=C(SCCO)c2ccccc21 | 85% (inactive)
COC(=O)c1c(C)sc(-c2c(-c3cccc(Cl)c3)[nH]c3c2c(=O)[nH]c(=O)n3C)c1O | 113% (inactive)

SMILES | survival
Cc1ccc(NC(=O)c2sc3ncn(Cc4cccc(F)c4)c(=O)c3c2C)c(Br)c1 | 87% (inactive)
CC(C)(C)C1CCc2nc(NC(=O)COc3ccc(F)cc3)sc2C1 (stereo unspecified) | 115% (inactive)
Cc1cccc(-n2cnc3cc(C(=O)NCc4ccccc4Cl)ccc32)c1 | 72% (inactive)
Cc1cc(=O)n2c(C(=O)Nc3ccc(Br)cc3)c(C(=O)Nc3ccccc3)sc2n1 | 62% (inactive)
CCN(CC)CCN(C(=O)c1ccco1)c1nc2c(C)c(C)ccc2s1 | 77% (inactive)
COc1ccc2c(CNC3CCCC3)c(C(=O)O)n(Cc3ccccc3C)c2c1 | 95% (inactive)
CCOC(=O)c1ccccc1NC(=O)c1cc2c(s1)-c1c(C)cccc1OC2 | 137% (inactive)
CCOc1ccc(NC(=O)c2oc3ccccc3c2NC(=O)Cc2cccs2)cc1 | 82% (inactive)
COc1ccc(NC(=O)c2c(NC(=O)COc3ccccc3)sc3c2CCCCC3)cc1 | 72% (inactive)
c1ccc(Cn2nnnc2C(c2ccccc2)N2CCN(Cc3ccncc3)CC2)cc1 (stereo unspecified) | 78% (inactive)
CN(C(=O)c1cc2c(=O)oc3ccccc3c2s1)c1ccc(F)cc1 | 60% (inactive)
COc1ccc(CCNS(=O)(=O)c2cc(-c3onc(C)c3C)ccc2OC)cc1OC | -1% (active)
O=C(CSc1nnc(-c2ccc(Br)cc2)n1-c1ccccc1)c1ccccc1 | 69% (inactive)
Oc1ccc(NCc2ccccc2OCc2ccccc2F)cc1 | 60% (inactive)
CC(C)c1ccc(OCC(=O)NC(Cc2c[nH]c3ccccc23)C(=O)O)cc1 (stereo unspecified) | 42% (active)
NC(=O)CSc1ncc2c(n1)-c1ccccc1N(Cc1ccccc1)S2(=O)=O | 89% (inactive)
COCCn1c(C)cc(O)c(C(c2ccccc2)N2CCN(C)CC2)c1=O (stereo unspecified) | 95% (inactive)
COc1ccc(NC(=O)CSc2c3c(nc4ccc(Cl)cc24)CCCC3)cc1Cl | 55% (inactive)
CCn1c(CC2C(=O)N(C)c3ccc(Br)cc32)nc2ccccc2c1=O (stereo unspecified) | 70% (inactive)
Cn1c(=O)c2c(nc(Oc3ccccc3)n2Cc2c(Cl)cccc2Cl)n(C)c1=O | 84% (inactive)
